Sampled rows, rich in hits. Any-hit rate of the full collection: about 1.1%.
SRC1 inh = inhibitors of human steroid receptor coactivator 1 (SRC1); HEK293 GAL4-SRC1 luciferase reporter, luminescence; hit rate 0.12% among 360,000; Q15788; inhibition, % at 3.6 µM; AID 588354;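 active = inhibition above the campaign mean plus 3 SD, with each screening campaign given its own cutoff, cut at about 60% in these data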;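 note: 0% = DMSO treated cells and 100% = gossypol at 36 µM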
NR2F2 inh = NR2F2 (human) inhibition, primary screen; P24468; HEK293T NGFI-A luciferase reporter, luminescence; inhibition, % at 8.6 µM; hit rate 0.7% among 370,000;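 active = inhibition above a per-plate cutoff, mean inhibition of test wells between control levels plus 3 SD, cut at about 38% in these data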;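 note: cells cotransfected with COUP-TFII expression vector driving the NGFI-A reporter; 0% = median of COUP-TF2 test wells and 100% = reporter-only cells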
SRC2 inh = inhibits human steroid receptor coactivator 2; HEK293 GAL4-SRC2 luciferase reporter, luminescence; AID 651957; inhibition, % at 9 µM; hit rate 0.17% among 370,000;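 active = inhibition above the mean inhibition of all tested compounds plus 3 SD, set per campaign, cut at about 52% in these data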;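 note: 0% = DMSO treated cells and 100% = cells given Gossypol at 36 µM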
NCOA3 inh = inhibits human SRC3 coactivator. HEK293 GAL4-SRC3 luciferase reporter, luminescence. AID 588352. inhibition, % at 3.6 µM. hit rate 0.17% among 360,000;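 active = inhibition above a per-campaign cutoff, the mean of all compounds plus 3 SD, cut at about 60% in these data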;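 note: 0% = DMSO-treated cells and 100% = gossypol-treated cells at 36 µM; higher means less SRC3-driven luciferase light from the GAL4 reporter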
Target sequence (Q9Y6Q9 whole entry, looked up, the tested form may be a part): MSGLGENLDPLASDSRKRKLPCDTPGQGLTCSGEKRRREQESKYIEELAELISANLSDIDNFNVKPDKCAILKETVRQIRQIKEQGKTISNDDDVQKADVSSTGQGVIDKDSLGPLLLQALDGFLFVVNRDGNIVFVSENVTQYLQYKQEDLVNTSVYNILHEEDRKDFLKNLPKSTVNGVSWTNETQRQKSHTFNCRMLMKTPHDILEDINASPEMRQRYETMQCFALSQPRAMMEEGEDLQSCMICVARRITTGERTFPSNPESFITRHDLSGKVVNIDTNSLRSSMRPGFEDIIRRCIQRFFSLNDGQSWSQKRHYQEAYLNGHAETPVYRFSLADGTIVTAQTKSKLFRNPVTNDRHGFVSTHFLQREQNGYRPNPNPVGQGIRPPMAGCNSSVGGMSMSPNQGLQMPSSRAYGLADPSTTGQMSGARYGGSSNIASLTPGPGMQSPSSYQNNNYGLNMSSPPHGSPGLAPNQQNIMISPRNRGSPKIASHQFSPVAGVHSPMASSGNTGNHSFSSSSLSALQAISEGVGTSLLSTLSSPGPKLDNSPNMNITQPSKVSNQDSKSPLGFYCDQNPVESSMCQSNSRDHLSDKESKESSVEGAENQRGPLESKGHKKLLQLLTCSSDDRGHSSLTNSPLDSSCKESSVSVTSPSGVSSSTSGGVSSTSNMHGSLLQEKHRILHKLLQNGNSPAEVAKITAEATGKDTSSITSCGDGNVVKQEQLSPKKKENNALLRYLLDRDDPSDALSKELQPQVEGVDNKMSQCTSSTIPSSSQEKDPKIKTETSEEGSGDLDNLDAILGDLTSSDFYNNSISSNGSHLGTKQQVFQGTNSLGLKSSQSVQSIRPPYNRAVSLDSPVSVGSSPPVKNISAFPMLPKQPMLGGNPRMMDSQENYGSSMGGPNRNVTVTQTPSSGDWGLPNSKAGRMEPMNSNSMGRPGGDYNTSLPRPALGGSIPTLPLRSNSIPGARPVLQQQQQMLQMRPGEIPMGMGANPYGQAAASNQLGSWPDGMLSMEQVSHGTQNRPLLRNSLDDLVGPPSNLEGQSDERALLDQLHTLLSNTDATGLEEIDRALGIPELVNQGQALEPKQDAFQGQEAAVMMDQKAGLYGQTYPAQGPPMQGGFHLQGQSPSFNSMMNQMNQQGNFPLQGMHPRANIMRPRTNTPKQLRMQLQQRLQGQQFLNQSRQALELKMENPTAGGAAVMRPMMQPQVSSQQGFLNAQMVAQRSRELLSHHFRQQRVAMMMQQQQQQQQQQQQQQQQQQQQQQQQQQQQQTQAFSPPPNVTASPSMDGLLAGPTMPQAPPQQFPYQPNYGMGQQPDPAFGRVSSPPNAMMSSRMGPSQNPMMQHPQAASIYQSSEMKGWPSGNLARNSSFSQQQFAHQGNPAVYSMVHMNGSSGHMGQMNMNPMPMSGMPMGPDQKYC
NR5A2 inv ag = NR5A2 inverse agonism in reporter assay. HEK293T StAR-luciferase reporter, LRH-1 transfected, 24 h. inhibition, % at 3.6 µM. AID 602396. hit rate 0.13% among 360,000;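 active = inhibition above the mean inhibition of all tested compounds plus 3 SD, cut at about 73% in these data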;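 note: 0% = DMSO wells and 100% = reporter-only cells lacking LRH-1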
GalR3 antag = antagonists of human GalR3; O60755; HEK293 GalR3-CNG cAMP membrane potential fluorescence; galR3 body fused to GalR1 C-terminus; inhibition, % at 3 µM; hit rate 0.44% among 360,000; AID 651719;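 active = inhibition above the screen-wide average plus 3 SD, cut at about 13% in these data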;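 note: forskolin and galanin both at EC90 stimulate the cells; cAMP rise reported by CNG channel membrane potential dye signal; 0% = forskolin plus galanin with DMSO and 100% = forskolin alone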
* = called active by the depositor.

`CCCS(=O)(=O)Nc1ccc(Nc2c3ccccc3nc3ccccc23)c(OC)c1` gave SRC1 inh 66*, NR2F2 inh -68, SRC2 inh -25, NCOA3 inh 70*, NR5A2 inv ag 33 and GalR3 antag -6.
`NC(=S)NN=Cc1nccc2c(C(F)(F)C(F)(F)C(F)(F)F)cccc12` gave SRC1 inh 92*, NR2F2 inh 28, SRC2 inh 47, NCOA3 inh 93*, NR5A2 inv ag 97* and GalR3 antag -5.
`CC[C@@]1(O)C(=O)OCc2c1cc1n(c2=O)Cc2cc3c(N)cccc3nc2-1` gave SRC1 inh 58, NR2F2 inh 12, SRC2 inh 47, NCOA3 inh 73*, NR5A2 inv ag 91* and GalR3 antag -6.
O=C(CSc1nnc(-c2ccccc2)n1-c1ccccc1)NN=C/C=C\c1ccccc1[N+](=O)[O-] was read as NR2F2 inh 1 and SRC2 inh -7.
For C=CCN(CC=C)c1ncnc2[nH]ncc12 the results were SRC1 inh 55, NR2F2 inh 20, SRC2 inh 53*, NCOA3 inh 53, NR5A2 inv ag 29 and GalR3 antag -3.
Screening COc1cccc(/C=N/Nc2ncnc3c2ncn3Cc2ccccc2)c1O returned SRC1 inh 53, NR2F2 inh -12, SRC2 inh 22, NCOA3 inh 67*, NR5A2 inv ag 91* and GalR3 antag -2.
`CCCCC(=O)NC(c1ccc(OC)cc1)c1ccc2cccnc2c1O` (stereo not drawn) gave SRC1 inh 14, NR2F2 inh 12, SRC2 inh 5, NCOA3 inh 36, NR5A2 inv ag 103* and GalR3 antag -5.
`O=C(CCl)NC(Cc1ccccc1)c1ccccc1` (stereo not drawn) gave SRC1 inh 41, NR2F2 inh 16, SRC2 inh 57*, NCOA3 inh 55, NR5A2 inv ag 37 and GalR3 antag -5.
`O=C(NCc1ccccc1)c1cc(C2COCCN2C(=O)CCc2ccccc2)on1` (stereo not drawn) gave SRC1 inh 5, NR2F2 inh 5, SRC2 inh -4, NCOA3 inh 9, NR5A2 inv ag 13 and GalR3 antag -5.
CCOc1ccccc1O[C@H](c1ccccc1)[C@H]1CNCCO1 was read as SRC1 inh 70*, NR2F2 inh -8, SRC2 inh 15, NCOA3 inh 57, NR5A2 inv ag 53 and GalR3 antag -4.
Screening Cc1cc(/C=C\c2ccc3cc(N(C)C)ccc3[n+]2C)c(C)n1-c1ccccc1 returned SRC1 inh 53, NCOA3 inh 77* and NR5A2 inv ag 77*.
`Cc1ccccc1NS(=O)(=O)c1ccc2c(c1)CCC(=O)N2` gave SRC1 inh 6, NR2F2 inh 0, SRC2 inh -10, NCOA3 inh -5, NR5A2 inv ag 19 and GalR3 antag 6.
Screening O=C(Nc1ncccc1O)c1cccc(S(=O)(=O)N2CCN(c3ccc(F)cc3)CC2)c1 returned SRC1 inh -19, NR2F2 inh 1, SRC2 inh -4, NCOA3 inh 17, NR5A2 inv ag -18 and GalR3 antag -5.
Screening CCCCOCC1CN(CCCC)S(=O)(=O)c2c(cccc2N(C)S(=O)(=O)c2ccc(C)cc2)O1 (stereo not drawn) returned NR2F2 inh 14, SRC2 inh -3 and GalR3 antag -7.
Screening COc1ccc(C(=O)C(CCC(CNC(C)(C)C)C(=O)c2ccc(OC)cc2)CNC(C)(C)C)cc1 (stereo not drawn) returned SRC1 inh 23, NR2F2 inh 3, SRC2 inh 54*, NCOA3 inh 35, NR5A2 inv ag 12 and GalR3 antag 0.
CC(C)C[C@H](NC1(C(=O)NCCc2c[nH]c3ccccc23)CCC1)C(=O)NCCCc1ccccc1 was read as NR2F2 inh 7.
For COC(=O)c1cc2sccc2n1Cc1nc(-c2ccc(OC)cc2)oc1C the results were SRC1 inh -18, NR2F2 inh 39*, SRC2 inh -13, NCOA3 inh -1, NR5A2 inv ag -12 and GalR3 antag -4.
`CC[n+]1c(/C=C/N(C)c2ccccc2)n(-c2ccccc2)c2ccc(-c3nc4ccccc4s3)cc21` gave SRC1 inh 82*, NCOA3 inh 83* and NR5A2 inv ag 90*.
COC(=O)C12C=C3CC(c4ccc(C)s4)=C3C(=O)N1Cc1[nH]c3ccccc3c1C2 (stereo not drawn) was read as NR2F2 inh -22 and SRC2 inh 1.
Screening CCc1ccc(-c2nc(CS(=O)CC(=O)NCc3ccccc3)c(C)o2)cc1 (stereo not drawn) returned SRC1 inh 10, NR2F2 inh 36, SRC2 inh 55*, NCOA3 inh -7, NR5A2 inv ag 24 and GalR3 antag 3.
COc1ccc([C@H]2CC(=O)C[C@@H](CCn3cc(CCc4ccccc4)nn3)O2)cc1 was read as NR2F2 inh 12, SRC2 inh -9, NR5A2 inv ag -28 and GalR3 antag 0.
`CCC(NC(=O)c1ccc2c(c1)c(C)c(C)n2Cc1ccc(Cl)cc1)c1ccccc1` (stereo not drawn) gave NR2F2 inh 15 and SRC2 inh 21.
`CC(C)C(=O)NC(c1ccc(Cl)cc1Cl)c1ccc2cccnc2c1O` (stereo not drawn) gave SRC1 inh 33, NR2F2 inh -33, SRC2 inh 10, NCOA3 inh 23, NR5A2 inv ag 83* and GalR3 antag -11.
`O=C(C1CCN(c2ncnc3c2sc2cccc(F)c23)CC1)N1CCN(Cc2ccc(F)cc2)CC1` gave NR2F2 inh 10 and SRC2 inh -12.
COc1ccc(-c2csc3ncnc(NCCO)c23)cc1 was read as SRC1 inh 54, NR2F2 inh 28, SRC2 inh 59*, NCOA3 inh 54, NR5A2 inv ag 12 and GalR3 antag 0.
CCCn1c2c(c(=N)c3c1CCC3)CCCC2 was read as SRC1 inh 24, NR2F2 inh 25, SRC2 inh 20, NCOA3 inh 14, NR5A2 inv ag 60 and GalR3 antag -3.
`CC1=CC(O)(c2ccccn2)P(=O)(c2ccccc2)C=C1C` (stereo not drawn) gave NR2F2 inh 2, SRC2 inh -15 and GalR3 antag -8.
`COc1ccc(C(=O)Nc2nc3ccccc3s2)c(OC)c1` gave SRC1 inh 89*, NR2F2 inh 99*, SRC2 inh 93*, NCOA3 inh 91*, NR5A2 inv ag 93* and GalR3 antag -13.

Bioassay records (PubChem)
